Pf Dd2 inh: inhibitors of Plasmodium falciparum Dd2 growth | Potency, µM (titrated, usually from 28.9 µM), actives largely listed as inhibitors | AID 1347417 | P. falciparum Dd2 growth, SYBR Green, 72 h | actives 4.3% (n = 120,000); active = well fitted inhibition curve with a large enough effect; also: nearly all actives have a fitted effect of over 65% in size
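Readout: SYBR Green fluorescence, 485 nm excitation, 535 nm emission, after ~16 h lysis at 37C. Before that, Dd2-infected red cells (2.5% hematocrit) grew 72 h with compound, 29 uM top final concentration.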
Numbers stand for hits; . = inactive; [ ] = remark or other dose. The sample as a whole holds a higher share of hits than the screen did.

SMILES | Pf Dd2 inh
Cc1ccc(C)c(NC(=O)Cn2c(=O)n(-c3ccccc3)c(=O)c3c2cc(C)n3C)c1 | .
O=C(CCC1CCCN(Cc2cc3c(cc2Cl)OCO3)C1)Nc1ccccc1F (stereo unspecified) | .
Cc1ccccc1NC(=O)COc1ccc(-c2nnc3n2CCCC3)cc1 | 11.2µM
Cc1ccc(-c2nn3c(C)nnc3c3ccccc23)cc1S(=O)(=O)NC(C)(C)CO | .
COc1ccc(-c2nc(C(C)C)nc3c2CN([S+](=O)([O-])c2c(C)noc2C)CC3)cc1 | .
c1nnc(CC2CCNCC2)n1CC1CC1 | .
COCCCNC(=O)C1c2ccccc2CC(=O)N1Cc1ccccc1 (stereo unspecified) | .
Cc1cnc(C)c(N2CCC(COc3cnc4c(ccn4CC(N)=O)c3)CC2)n1 | .
Cc1ccc2nc([C@H]3CCN(Cc4cccs4)C3)[nH]c2c1 | .
Cc1ccsc1C(=O)N1CCOc2ccc(CN3CCc4ccccc4C3)cc2C1 | 7.9µM
CCOCC(=O)N1CC(F)(F)C[C@H]1c1nc(C(=O)NC)no1 | .
CC(C)N1CCC(C(=O)N2CCCN(Cc3cccs3)CC2)CC1 | .
Cc1cccc(-c2nc3c4ccccc4nc(NCc4ccc(Cl)cc4)n3n2)c1 | .
COc1ccc(-c2cn3cccnc3n2)cc1NC(=O)c1cc(C)cc(C)c1 | 13µM
CN1C(=O)[C@@H]2C[C@@H](CN2Cc2ccnc3ccccc23)Oc2ccccc21 | .
O=C([C@@H]1C[C@H](F)CN1S(=O)(=O)c1ccc(Cl)s1)N1CCCCC1 | .
CN1CCCC2(Cc3ccccc3CN(C(=O)c3ccccc3)C2)C1 (stereo unspecified) | .
CN1CCCCCC(O)c2cc(C(=O)N3CCN(C4CCCCC4)CC3)ccc21 (stereo unspecified) | .
CCn1ncc(CN2CCCC23CCN(c2ccc(C(F)(F)F)cn2)CC3)c1C | 10µM
Cn1cc(CCC(=O)N2CCC3(CC2)CC(c2ccccc2)C(=O)N3)cn1 (stereo unspecified) | .
CC(C)c1ccc(NC(=O)CSC2=Nc3ccccc3C3=NC(CCC(=O)NCc4ccc(F)cc4)C(=O)N23)cc1 (stereo unspecified) | .
O=C(NCCN1CCCCC1)c1ccc(Cn2c(SCc3cccc(F)c3)nc3cccnc32)cc1 | 7.9µM
O=C(c1cccc(F)c1)N1CCCC(Cc2noc(-c3ccncc3)n2)C1 (stereo unspecified) | .
COc1ccc2[nH]c3c(c2c1)CCNC31CCN(C(=O)COc2ccc(F)cc2)CC1 | .
O=C(c1ccc(=O)[nH]c1)N1CCCC(CCc2cccc(C(F)(F)F)c2)C1 (stereo unspecified) | .
SMILES | Pf Dd2 inh
Cc1ccc(CNc2nc3ccccc3c3nc(-c4cccc(C)c4)nn23)cc1 | .
O=C(c1ccc2c(c1)OCO2)N1CCC2(CCCN(CCCc3ccccc3)C2)C1 (stereo unspecified) | .
c1ccc(-c2ccc3ncc(Nc4cccnc4)n3n2)cc1 | 1.6µM
Cn1c(CN2CCCCC2)nc2cc(NC(=O)c3ccc(Cl)cc3)ccc21 | .
CC1CCCCN1Cc1c(O)ccc2c(=O)c(-c3ccccc3)coc12 (stereo unspecified) | 10µM
CCc1ncc(-c2ccccc2)[nH]1 | .
Cc1ccc(NC(=O)C2CCN(S(=O)(=O)c3cccs3)CC2)cc1 | .
COCC1CN(C(C)=O)CC12CCN(C(=O)CN1CCCCCC1)CC2 (stereo unspecified) | .
CN(C)c1ccc(CN2CC[C@H](c3nnc(-c4ccco4)o3)C2)cc1 | .
O=C1CCN(Cc2cccc(F)c2)CCCC(c2nc(-c3cccnc3)no2)CCN1 (stereo unspecified) | .
COc1ccc(CCNC(=O)CCc2c(C)nc3cc(-c4cccc(F)c4)nn3c2C)cc1OC | .
COC1CN(C2CCNCC2)C12CCOCC2 (stereo unspecified) | .
CC1CCc2c(sc(NC(=O)COc3ccccc3)c2C(=O)Nc2ccccc2Cl)C1 (stereo unspecified) | .
CCN1CCC(c2nc3ccc(F)cc3c(=O)[nH]2)CC1 | .
COc1cccc(C2CC(=O)Nc3cc4c(cc32)OCO4)c1OC(C)C (stereo unspecified) | .
COc1cccc(C(=O)N2C(C(=O)NC(C)C)COC23CCN(C(=O)c2ccccc2F)CC3)c1 (stereo unspecified) | .
CCOc1cc(C2C(C(=O)Nc3ccccc3)=C(C)Nc3ncnn32)cc(Br)c1O (stereo unspecified) | .
COCCC1(NC(=O)C2CCOCC2)CCN(C(=O)c2cccnc2C)CC1 | .
CCc1ccc2nc(N3CCN(C(=O)C4CC4)CC3)sc2c1 | .
N#Cc1ccc(C(=O)NC2CCN(c3cc(-c4ccc(Cl)cc4)[nH]n3)CC2)cc1 | .
O=C(c1n[nH]c(=O)c2ccccc12)N1CCC(Cc2noc(C3CCOCC3)n2)C1 (stereo unspecified) | .
CC(=O)N1CCC2(CC1)C(=NC1CCCC1)NC(=O)N2c1cc(F)cc(F)c1 | .
O=C1NCCCCCCN(C(=O)C2CCC2)[C@H]2CCCC[C@@H]12 | .
COCCN1CCCN(C(=O)c2cc(C)ccc2C)c2ccccc21 | 10µM
CC(C)CC(=O)N1CCC(Oc2ccccc2)C1 (stereo unspecified) | .
SMILES | Pf Dd2 inh
CCOc1ccc(NC(=O)Cn2c(C)cc3nc4n(c(=O)c32)CCCC4)cc1 | .
CC(=O)NCCC(=O)N1Cc2ccccc2CC2(CCCN2CCc2ccc(C)cc2)C1 (stereo unspecified) | 8.9µM
COc1ccc(NC(=O)N(C)Cc2cccc(C(F)(F)F)c2)cc1 | .
C[C@@H]1C(=O)O[C@H]2[C@H]1CC[C@@]1(C)Cc3sc(NC(=O)c4c(Cl)cccc4Cl)nc3[C@@H](C)[C@H]21 | .
COc1ccc(Cl)cc1NC(=O)Cn1cnc2sc(C)c(S(=O)(=O)N3CCN(c4ccccc4OC)CC3)c2c1=O | 10µM
CC1=C(C(=O)OCc2ccc(C)cc2)C(c2ccccc2C(F)(F)F)CC(=O)N1 (stereo unspecified) | 5.62µM
OC1(CN2CCN(c3cccc(C(F)(F)F)c3)CC2)CNCCOC1 (stereo unspecified) | .
CCCCOc1ccc(C2C(C(=O)Nc3ccccc3OC)=C(C)Nc3nnnn32)cc1OC (stereo unspecified) | .
O=C([C@@H]1C[C@H](Oc2ccccc2)CN1C(=O)c1ccccn1)N1CCOCC1 | .
COc1ccc(CN2CCn3c(nn(-c4ccc(C(F)(F)F)cc4)c3=O)C2)cc1 | .
CNCC(=O)N1CCN(Cc2nc(C3CC3)no2)CC(O)C1 (stereo unspecified) | .
O=C(Nc1cc(Cl)cc(Cl)c1)c1ccc(F)c(S(=O)(=O)N2CCc3ccccc32)c1 | 8.9µM
Cc1nc(N(C)C2CCCCC2)ncc1C(C)NC(=O)C1(CO)CC1 (stereo unspecified) | .
O=C(Nc1ccc(Cl)cc1)c1ccc(Cn2ccn3nc4c(c3c2=O)CCCC4)cc1 | 8.9µM
O=C(CCc1cn2ccccc2n1)N[C@H]1[C@@H]2CCO[C@@H]2[C@@H]1C1CCCC1 | .
Cc1ccc(Nc2c(-c3ccccn3)nc3ccc(Br)cn23)cc1 | .
Cc1ccc(C)c(NC(=O)CSc2nc(-c3ccccc3Cl)nc3c2Cc2c(CO)cnc(C)c2O3)c1 | .
COc1ccc(NC(=O)c2sc3nc4c(cc3c2N)CCCCCC4)cc1OC | .
CCOc1ccccc1N1CCN(Cc2ccc(=O)n(CC)c2)CC1 | .
O=C(Cn1nc2c(cc1=O)CCCCC2)NCc1nc2ccccc2[nH]1 | .
Cc1cccc(C(=O)N2CCC3(CC2)c2nc[nH]c2CCN3CC(C)C)n1 | .
Cc1cccc(C(=O)N2CCC(C(NC(=O)c3ccccc3)C(=O)N3CCCCC3)CC2)c1 (stereo unspecified) | 11.2µM

Screening data: PubChem BioAssay, National Center for Advancing Translational Sciences (NCATS)
